Data as given in PubChem BioAssay (Tox21).
Inconclusive results are not listed. A call without a number means that no potency is given here. Activity calls are given as the source filed them. Unless noted, calls follow the shape of the dose curve; as a rule, active = well fitted curve in the direction sought with a large enough effect in the repeat runs; inconclusive = weak or mixed curves; inactive = no such curve, though single readings can be large; an effect the other way counts as inactive or inconclusive.

How the values were obtained:
[1] = qHTS assay to identify small molecule antagonists of the estrogen related receptor (ERR) signaling pathway - cell viability counter screen (AID 1224818); conditions: ERR reporter cell line viability counter screen; series mostly up to 46.1 µM;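 also: viability measured after 17.5 h of compound exposure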
Summary of the method: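 Cytotoxicity check run alongside the ERR antagonist screen: cells exposed to test compounds 17.5 h at 37 C, viability taken as CellTiter-Fluor fluorescence intensity.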

[2] = qHTS assay to identify small molecule antagonists of the estrogen related receptor (ERR) signaling pathway (AID 1224819; also: nearly all actives have a fitted effect of over 50% in size; also: potency is read from the fitted curve at half-maximal effect); conditions: ERR reporter cell line, luciferase inhibition; series mostly up to 46.1 µM
Summary of the method: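 ERR reporter cells were plated at 2,000 cells/well and left 6 h at 37 C/5% CO2 before pin-tool transfer of compounds in DMSO. After 18 h at 37 C, One-Glo was added and luminescence was read 30 min later at room temperature.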

[3] = qHTS assay to identify small molecule agonists of the estrogen related receptor (ERR) signaling pathway (AID 1224820); conditions: ERR reporter cell line, luciferase agonist mode; series mostly up to 46.1 µM
Summary of the method: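 An ERR cell line provided by NTP was seeded at 2,000 cells per well and allowed to settle for 6 h before compounds in DMSO were added. After 18 h at 37 C, luciferase activity was measured by One-Glo luminescence.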

[4] = test system: estrogen-related receptor alpha (ERRalpha) with PGC-1alpha coactivator, human; test: qHTS assay to identify small molecule antagonists of the estrogen related receptor signaling pathway with the pleiotropic PPARgamma coactivator (PGC) (AID 1224821; calls by dose curve;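 also: lower luminescence signal means antagonism of PGC/ERR signalling; nearly all actives have a fitted effect of over 50% in size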); conditions: ERR/PGC reporter cell line, luciferase, antagonist mode; series mostly up to 46.1 µM
Summary of the method: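 A PGC/ERR cell line supplied by NTP is seeded, allowed 6 h at 37 C, and treated with test compounds in DMSO for 18 h. Signal is then measured as luciferase luminescence using One-Glo.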

[5] = qHTS assay to identify small molecule antagonists of the estrogen related receptor signaling pathway with the pleiotropic PPARgamma coactivator (PGC) cell viability counter screen (AID 1224822;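 also: viability read after 17.5 h compound exposure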); conditions: ERR/PGC reporter cell line viability counter screen; series mostly up to 46.1 µM
Summary of the method: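 Viable cell signal (CellTiter-Fluor, 30 min, 37 C/5% CO2) was measured in PGC/ERR cells after a 17.5 h compound incubation.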

[6] = qHTS assay to identify small molecule agonists of the estrogen related receptor signaling pathway with the pleiotropic PPARgamma coactivator (PGC) (AID 1224823); conditions: ERR/PGC reporter cell line, luciferase agonist mode; series mostly up to 46.1 µM
Summary of the method: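 Compounds dissolved in DMSO are added by pin tool to PGC/ERR cells that have settled for 6 h, and incubation continues 18 h at 37 C. Reporter output is measured as One-Glo luminescence.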

SMILES	Potency [1]	Potency [2]	Potency [3]	Potency [4]	Potency [5]	Potency [6]
NCC(O)C1CCCCCCC1 (stereo not given)	inactive	inactive	inactive	inactive	inactive	inactive
NC(=O)c1cccc(N)c1	inactive	inactive	inactive	inactive	inactive	inactive
C=CCN1CCc2cc(O)c(O)cc2C(c2ccccc2)C1 (stereo not given)	inactive	inactive	inactive	inactive	inactive	inactive
NCC(O)(CS(=O)(=O)O)c1ccc(Cl)cc1 (stereo not given)	inactive	inactive	inactive	inactive	inactive	inactive
NCC1OC(OC2C(O)[C@@H](OC3C(O)C(N)CC(N)C3OC3OC(CO)C(O)C(O)C3N)O[C@@H]2CO)C(N)C(O)C1O (stereo not given in full)	inactive	inactive	inactive	inactive	inactive	inactive
NC1(C(=O)O)CCCCC1	inactive	inactive	inactive	inactive	inactive	inactive
NCCCS(=O)(=O)O	inactive	inactive	inactive	inactive	inactive	inactive
NC(=O)C(=O)O	inactive	inactive	inactive	inactive	inactive	inactive
[N-]=[N+]=Nc1ccc(C(=O)CSC[C@H](NC(=O)CC[C@H](N)C(=O)O)C(=O)NCC(=O)O)cc1	inactive	552 nM (active)	inactive	inactive	inactive	inactive
CC(C)Cn1c(=O)n(C)c(=O)c2[nH]cnc21	inactive	inactive	inactive	inactive	inactive	inactive
Cc1nc2c(OCc3ccccc3)cccn2c1CC#N	inactive	inactive	inactive	inactive	inactive	inactive
CCC(NC(C)C)C(O)c1ccc(O)c(O)c1 (stereo not given)	inactive	inactive	inactive	inactive	inactive	inactive
Nc1ccc(-c2nc3ccc(-c4nc5ccc(N)cc5[nH]4)cc3[nH]2)cc1	inactive	inactive	inactive	inactive	inactive	inactive
CCC(CO)Nc1nc(NCc2ccccc2)c2ncn(C(C)C)c2n1 (stereo not given)	inactive	inactive	inactive	inactive	inactive	inactive
O=C(O)C1CCCN(CCC=C(c2ccccc2)c2ccccc2)C1 (stereo not given)	inactive	inactive	inactive	inactive	inactive	inactive
COCCOc1cc2nc[nH]c(=O)c2cc1OCCOC	inactive	inactive	inactive	inactive	inactive	inactive
CCn1c(=O)[nH]c2cc(Cl)c(Cl)cc21	inactive	inactive	inactive	inactive	inactive	inactive
NC(N)=N[C@@H](CCC(=O)O)C(=O)O	inactive	inactive	inactive	inactive	inactive	inactive
C1CCc2nnnn2CC1	inactive	inactive	inactive	inactive	inactive	inactive
O=C(O)c1cc(=O)cc(C(=O)O)[nH]1	inactive	inactive	inactive	inactive	inactive	inactive
O=C(/C=C/c1ccc(O)cc1)c1ccc(O)cc1O	inactive	inactive	inactive	inactive	inactive	inactive
CC(=O)NCCc1c[nH]c2ccc(O)cc12	inactive	inactive	inactive	inactive	inactive	inactive
Cc1cn([C@H]2CC(N=[N+]=[N-])[C@@H](CO)O2)c(=O)[nH]c1=O (stereo not given in full)	inactive	inactive	inactive	inactive	inactive	inactive
CCCCCCCCCCCCCCCCCCN(CCCCCCCCCCCCCCCCCC)CCCN(CCO)CCO	inactive	inactive	inactive	inactive	inactive	inactive
N[C@@H](Cc1ccc(O)c(I)c1)C(=O)O	inactive	inactive	inactive	inactive	inactive	inactive
O=C(O)C1=CCNCC1	inactive	inactive	inactive	inactive	inactive	inactive
CC(=O)O[C@H]1CC2(C)[C@@H](C[C@@H](O)[C@H]3[C@@]4(C)CC[C@@H](O)[C@@H](C)[C@@H]4CC[C@@]32C)C1=C(CCC=C(C)C)C(=O)O (stereo not given in full)	inactive	inactive	inactive	inactive	inactive	inactive
OC[C@H]1NC[C@@H](O)[C@@H]1O	inactive	inactive	inactive	inactive	inactive	inactive
COc1cc2c(CCNC(C)=O)c[nH]c2cc1Cl	inactive	inactive	inactive	inactive	inactive	inactive
N[C@@H](Cc1ccc(F)cc1)C(=O)O	inactive	inactive	inactive	inactive	inactive	inactive
